# Source: PubChem BioAssay (NCATS)
# A number with no mark means an inactive call. Inconclusive results are not listed. Activity calls are given as the source filed them. Unless noted, calls follow the shape of the dose curve; as a rule, active = well fitted curve in either direction with a large enough effect (not every such curve was filed as active); inconclusive = small, poorly fitted or top-dose-only effect, or another doubt; inactive = flat fitted curve, though single readings scatter.
# What was measured:
# [1] = biological target: Lysosomal acid glucosylceramidase (Homo sapiens) (UniProt P04062); assay: Glucocerebrosidase-p2 (AID 348; in the data active = potency below about 10 µM; also: potency is read from the fitted curve at half-maximal effect); conditions: purified GBA, blue fluorogenic substrate, 40 min
# Method in brief: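 Normal human glucocerebrosidase (0.2 nM) with blue fluorogenic substrate (80 uM final) in citrate/phosphate pH 5.9 with 10mM sodium taurocholate, 0.01% tween-20; 40 min RT, NaOH/glycine stop; fluorescence Ex 365/Em 440; AC50 from a titration from 0.6 nM upwards.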
# [2] = AP1 Signaling Pathway (AID 357); conditions: ME-180 AP-1-bla reporter, EGF-induced, beta-lactamase ratio, 5 h; at 7.69 µM (top of the series) unless noted;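 also: ME-180 reporter cells stimulated with EGF at its EC50 level; % is scaled to controls: 0 for no effect and ±100 for the full control effect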
# Method in brief: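 Modulation of EGF-driven AP-1 transcription was assessed with a beta-lactamase reporter in ME-180 cells. Compound and EC50 EGF were co-incubated 5 hours at 37 °C before 2.5-hour CCF4 loading at room temperature and dual-emission reading.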
# [3] = biological target: Cytochrome P450 1A2 (Homo sapiens) (UniProt P05177); assay: p450-cyp1a2 (AID 410; calls by dose curve; also: potency is read from the fitted curve at half-maximal effect;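 as to activity change, negative = inhibition: -100% = full effect of reference inhibitor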); conditions: recombinant CYP1A2, luciferin-ME demethylation, luminescence; series mostly up to 11.4 µM
# Method in brief: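 Luminescent demethylation readout: Luciferin-ME (100uM, equal to Km) turned over by 20nM CYP1A2 for 60 min at room temperature after NADPH regeneration addition, following 10 min compound preincubation. Normalization used 57 uM furafylline as full inhibition.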
# [4] = NFAT Signaling Pathway (AID 444); conditions: Jurkat NFAT-bla M1, carbachol, beta-lactamase ratio, 5 h; at 7.69 µM (top of the series) unless noted;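 also: carbachol stimulus at about its EC50 of 1 µM final; % is scaled to controls: 0 for no effect and ±100 for the full control effect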
# Method in brief: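 Jurkat cells carrying an NFAT-driven β-lactamase reporter and co-transfected muscarinic M1 receptor were treated with compound plus carbachol (1 uM final, an EC50 level) for 5 h at 37 °C. CCF4 loading followed for 1 h at RT; 460/530 nm ratio gave %activity.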
# [5] = biological target: Glucocorticoid receptor (Homo sapiens) (UniProt P04150); assay: GR-GFP Redistribution (AID 450;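 active = compounds whose dose series gives a full or clear partial fitted curve of increased nuclear translocation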; also: potency is read from the fitted curve at half-maximal effect); conditions: U2OS GR-GFP nuclear translocation, laser cytometry, 2 h
# [6] = biological target: Glucocorticoid receptor (Homo sapiens) (UniProt P04150); assay: GR-EFC Redistribution (AID 451; calls by dose curve; also: potency is read from the fitted curve at half-maximal effect); conditions: CHO-K1 GR-EFC translocation, beta-gal luminescence, 2 h
# Method in brief: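 CHO-K1 cells stably expressing nuclear-localized β-gal enzyme acceptor and GR fused C-terminally to the enzyme donor fragment; ligand-driven nuclear translocation restores β-gal by complementation. Compounds titrated up to 46 uM final, 2 h at 37 °C; luminescence read.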
# [7] = biological target: Mitogen-activated protein kinase 10 (Mus musculus) (UniProt Q61831); assay: JNK3 AlphaScreen Assay (AID 530); conditions: JNK3 lysate, c-Jun phosphorylation; series mostly up to 11.4 µM;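 also: kinase came from lysate of stimulated human HepG2 cells; signal reports phosphorylation of biotinylated GST-cJun 1-79 at Ser73 with 10 µM ATP; % is scaled to controls: 0 for no effect and ±100 for the full control effect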
# Method in brief: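 Phosphorylation of biotinylated GST-cJun(1-79) at Ser73 is measured by AlphaScreen proximity luminescence. Enzyme is JNK3 in HepG2 lysates activated with interleukin-1beta and tumor necrosis factor alpha; ATP is 10 uM final.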
# [8] = biological target: 3',5'-cyclic-AMP phosphodiesterase 4B (Homo sapiens) (UniProt Q07343); assay: qHTS Assay for Inhibitors of PDE-IV (AID 607; active = well fitted activation curve with a large enough effect in the main read-out, with a control signal flat, not every such curve was filed as active; also: % of control where 0% means no effect); conditions: HEK293 ACTOne CNG channel cells, membrane potential fluorescence; series mostly up to 22.9 µM
# Method in brief: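 Cell-based read-out of cAMP via a modified cyclic nucleotide-gated channel and membrane potential dye (535/590 nm) in HEK293 cells expressing PDE4 endogenously. Compounds tested up to 22.9 uM final; 100 uM RO 20-1724 reference.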
# [9] = biological target: Cytochrome P450 3A4 (Homo sapiens) (UniProt P08684); assay: qHTS Assay for Activators of Cytochrome P450 3A4 (AID 885; active = well fitted curve in the direction sought with a large enough effect; an effect the other way counts as inactive or inconclusive; also: nearly all actives have a fitted effect of over 65% in size); conditions: recombinant CYP3A4, Luciferin-PPXE luminescence, 60 min; series mostly up to 11.4 µM
# Method in brief: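 Luminescent readout of luciferin formed from 25 uM Luciferin-PPXE (KM level) by 20 nM CYP3A4 in 200 mM KPO4, with 60 min NADPH-driven reaction at room temperature after 10 min compound exposure. Ketoconazole (57 uM) defined 100% inhibition.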
# [10] = biological target: Cytochrome P450 2D6 (Homo sapiens) (UniProt P10635); assay: qHTS Assay for Inhibitors and Substrates of Cytochrome P450 2D6 (AID 891; active = well fitted curve in the direction sought with a large enough effect; an effect the other way counts as inactive or inconclusive; also: nearly all actives have a fitted effect of over 60% in size; also: potency is read from the fitted curve at half-maximal effect); conditions: recombinant CYP2D6, luciferin-ME EGE luminescence; series mostly up to 11.4 µM
# Method in brief: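 Luminescent read-out of luciferin formed by 5 nM human CYP2D6 demethylating 30 uM Luciferin-ME EGE (Km level) over 60 min at room temperature after NADPH regeneration addition. Data normalized to full inhibition by 1.43 uM quinidine.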
# [11] = biological target: Cytochrome P450 2C19 (Homo sapiens) (UniProt P33261); assay: qHTS Assay for Inhibitors and Substrates of Cytochrome P450 2C19 (AID 899; active = well fitted curve in the direction sought with a large enough effect; an effect the other way counts as inactive or inconclusive; also: nearly all actives have a fitted effect of over 60% in size; also: potency is read from the fitted curve at half-maximal effect); conditions: recombinant CYP2C19, luciferin-H EGE luminescence; series mostly up to 11.4 µM
# Method in brief: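 In 50mM KPO4, the reaction held 5nM enzyme and KM-level (10uM) Luciferin-H EGE; it ran 60 min at 37C after NADPH regeneration and a 10 min compound preincubation. Luminescence values were scaled to 57uM ketoconazole as complete inhibition.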
# [12] = biological target: Cytochrome P450 3A4 (Homo sapiens) (UniProt P08684); assay: qHTS Assay for Inhibitors and Substrates of Cytochrome P450 3A4 (AID 884; active = well fitted curve in the direction sought with a large enough effect; an effect the other way counts as inactive or inconclusive; also: potency is read from the fitted curve at half-maximal effect; nearly all actives have a fitted effect of over 50% in size); conditions: recombinant CYP3A4, Luciferin-PPXE luminescence; series mostly up to 57.1 µM
# Method in brief: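 Luminescent readout of luciferin produced by CYP3A4 (20 nM) dealkylation of Luciferin-PPXE, 25 uM (its KM). NADPH-driven reaction ran 60 min at RT after 10 min compound preincubation; data scaled to 57 uM ketoconazole as 100% inhibition.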
# [13] = Stat Signaling Pathway (AID 446); conditions: ME-180 (cervical carcinoma) SIE beta-lactamase reporter, IL-6 stimulated, 5 h; at 7.69 µM (top of the series) unless noted;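 also: ME-180 cervical cancer cells given 40 pM IL-6 alongside compound; SIE-controlled beta-lactamase reporter measured as 460/530 nm FRET emission ratio; % is scaled to controls: 0 for no effect and ±100 for the full control effect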
# Method in brief: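 FRET read-out (405 nm excitation, 460/530 nm emission) of a beta-lactamase reporter under a STAT-inducible element in ME-180 cervical carcinoma cells. Cells with compound receive 40 pM IL-6 for 5 h. Values are normalised to AC90 stimulation and AC90 JAK-inhibitor controls.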
# [14] = biological target: Cytochrome P450 2C9 (Homo sapiens) (UniProt P11712); assay: qHTS Assay for Inhibitors and Substrates of Cytochrome P450 2C9 (AID 883; active = well fitted curve in the direction sought with a large enough effect; an effect the other way counts as inactive or inconclusive; also: potency is read from the fitted curve at half-maximal effect; nearly all actives have a fitted effect of over 60% in size); conditions: recombinant CYP2C9, luciferin-H luminescence, 60 min; series mostly up to 11.4 µM
# Method in brief: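 CYP2C9 deoxyluciferin hydroxylation, 37C, 60 min with NADPH regeneration; 10nM enzyme, 100uM Luciferin-H (KM). Glo detection reagent stopped reaction; luminescence normalized to sulphaphenazole (57uM) full inhibition.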
# Cytochrome P450 2D6 (Homo sapiens), sequence (P10635 whole entry, looked up): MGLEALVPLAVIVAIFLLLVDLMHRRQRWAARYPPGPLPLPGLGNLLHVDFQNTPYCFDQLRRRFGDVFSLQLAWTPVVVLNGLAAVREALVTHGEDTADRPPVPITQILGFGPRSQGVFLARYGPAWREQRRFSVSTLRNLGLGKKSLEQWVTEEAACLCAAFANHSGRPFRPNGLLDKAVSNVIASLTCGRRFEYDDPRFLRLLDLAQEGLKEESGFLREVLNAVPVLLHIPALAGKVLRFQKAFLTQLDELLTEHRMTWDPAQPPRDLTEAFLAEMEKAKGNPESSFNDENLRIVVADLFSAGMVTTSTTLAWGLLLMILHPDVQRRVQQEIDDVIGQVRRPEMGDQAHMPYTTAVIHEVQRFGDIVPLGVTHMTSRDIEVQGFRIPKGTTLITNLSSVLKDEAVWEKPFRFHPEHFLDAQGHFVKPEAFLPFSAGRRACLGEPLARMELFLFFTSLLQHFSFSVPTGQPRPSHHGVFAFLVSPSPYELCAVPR
# 3',5'-cyclic-AMP phosphodiesterase 4B (Homo sapiens), sequence (Q07343 whole entry, looked up): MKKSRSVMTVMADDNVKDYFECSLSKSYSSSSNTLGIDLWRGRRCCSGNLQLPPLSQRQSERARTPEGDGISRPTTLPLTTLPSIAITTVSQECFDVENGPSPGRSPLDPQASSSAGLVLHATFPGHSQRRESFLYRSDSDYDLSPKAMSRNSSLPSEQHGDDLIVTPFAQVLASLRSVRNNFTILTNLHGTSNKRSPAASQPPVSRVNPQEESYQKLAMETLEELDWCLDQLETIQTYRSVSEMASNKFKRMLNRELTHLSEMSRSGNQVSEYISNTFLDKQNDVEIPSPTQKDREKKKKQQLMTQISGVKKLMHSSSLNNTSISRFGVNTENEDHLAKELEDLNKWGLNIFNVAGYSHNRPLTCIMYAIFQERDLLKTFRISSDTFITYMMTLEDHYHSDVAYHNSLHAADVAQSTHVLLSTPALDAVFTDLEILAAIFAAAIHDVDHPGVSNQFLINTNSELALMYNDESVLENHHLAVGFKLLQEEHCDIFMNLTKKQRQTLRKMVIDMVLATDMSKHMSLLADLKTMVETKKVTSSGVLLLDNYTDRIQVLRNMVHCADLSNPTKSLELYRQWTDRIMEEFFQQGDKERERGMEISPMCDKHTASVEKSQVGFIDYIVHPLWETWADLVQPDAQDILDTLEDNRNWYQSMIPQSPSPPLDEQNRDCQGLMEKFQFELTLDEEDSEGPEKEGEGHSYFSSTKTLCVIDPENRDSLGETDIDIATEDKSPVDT
# Glucocorticoid receptor (Homo sapiens), sequence (P04150 whole entry, looked up, the tested form may be a part): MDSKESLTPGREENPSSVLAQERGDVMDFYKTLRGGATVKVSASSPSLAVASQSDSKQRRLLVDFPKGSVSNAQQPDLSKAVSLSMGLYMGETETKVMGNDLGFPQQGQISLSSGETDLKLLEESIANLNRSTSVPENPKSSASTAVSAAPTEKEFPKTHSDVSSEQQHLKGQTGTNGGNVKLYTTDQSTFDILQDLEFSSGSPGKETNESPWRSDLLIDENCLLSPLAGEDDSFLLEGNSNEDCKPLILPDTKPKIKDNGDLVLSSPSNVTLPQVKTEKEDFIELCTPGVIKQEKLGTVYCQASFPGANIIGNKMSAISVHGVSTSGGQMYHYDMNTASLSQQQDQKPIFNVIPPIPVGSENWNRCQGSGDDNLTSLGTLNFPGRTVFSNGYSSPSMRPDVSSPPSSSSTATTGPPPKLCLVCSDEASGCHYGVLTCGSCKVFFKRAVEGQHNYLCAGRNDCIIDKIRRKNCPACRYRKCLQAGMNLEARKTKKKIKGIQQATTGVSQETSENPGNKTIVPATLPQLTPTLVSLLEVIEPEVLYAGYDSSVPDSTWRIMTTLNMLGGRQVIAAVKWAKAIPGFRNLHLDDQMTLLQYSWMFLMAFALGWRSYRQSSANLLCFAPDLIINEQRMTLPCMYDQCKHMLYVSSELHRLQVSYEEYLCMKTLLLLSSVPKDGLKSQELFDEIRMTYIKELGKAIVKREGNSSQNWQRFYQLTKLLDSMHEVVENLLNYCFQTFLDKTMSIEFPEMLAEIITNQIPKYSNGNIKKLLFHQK
# Cytochrome P450 1A2 (Homo sapiens), sequence (P05177 whole entry, looked up): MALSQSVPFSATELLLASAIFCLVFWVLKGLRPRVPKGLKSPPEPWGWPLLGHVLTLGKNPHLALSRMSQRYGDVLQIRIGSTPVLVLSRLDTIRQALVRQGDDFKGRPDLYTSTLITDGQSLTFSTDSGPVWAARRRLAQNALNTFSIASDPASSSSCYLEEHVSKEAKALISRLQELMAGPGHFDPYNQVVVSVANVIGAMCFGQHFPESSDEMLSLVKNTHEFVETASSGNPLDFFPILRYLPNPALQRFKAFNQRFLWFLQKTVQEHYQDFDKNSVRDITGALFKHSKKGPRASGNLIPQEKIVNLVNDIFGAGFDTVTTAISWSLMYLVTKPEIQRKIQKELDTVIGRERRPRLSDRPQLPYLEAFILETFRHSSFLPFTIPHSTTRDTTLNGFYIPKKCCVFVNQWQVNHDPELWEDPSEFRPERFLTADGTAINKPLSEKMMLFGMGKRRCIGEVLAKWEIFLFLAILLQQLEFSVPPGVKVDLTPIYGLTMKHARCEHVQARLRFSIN
# Cytochrome P450 3A4 (Homo sapiens), sequence (P08684 whole entry, looked up): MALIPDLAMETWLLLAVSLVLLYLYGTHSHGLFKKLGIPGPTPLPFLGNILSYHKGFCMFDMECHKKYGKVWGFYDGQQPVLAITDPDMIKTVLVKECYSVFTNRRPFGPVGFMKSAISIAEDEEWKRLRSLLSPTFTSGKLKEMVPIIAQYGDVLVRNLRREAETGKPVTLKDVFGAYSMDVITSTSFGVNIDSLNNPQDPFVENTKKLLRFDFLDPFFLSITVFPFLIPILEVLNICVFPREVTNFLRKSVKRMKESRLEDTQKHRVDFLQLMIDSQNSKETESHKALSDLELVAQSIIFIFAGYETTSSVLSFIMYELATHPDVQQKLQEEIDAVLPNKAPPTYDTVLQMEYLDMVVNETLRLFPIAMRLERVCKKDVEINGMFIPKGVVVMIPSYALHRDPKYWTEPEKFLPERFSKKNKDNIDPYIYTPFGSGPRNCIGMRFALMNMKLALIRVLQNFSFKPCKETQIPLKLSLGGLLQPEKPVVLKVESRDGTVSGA
# Lysosomal acid glucosylceramidase (Homo sapiens), sequence (P04062 whole entry, looked up): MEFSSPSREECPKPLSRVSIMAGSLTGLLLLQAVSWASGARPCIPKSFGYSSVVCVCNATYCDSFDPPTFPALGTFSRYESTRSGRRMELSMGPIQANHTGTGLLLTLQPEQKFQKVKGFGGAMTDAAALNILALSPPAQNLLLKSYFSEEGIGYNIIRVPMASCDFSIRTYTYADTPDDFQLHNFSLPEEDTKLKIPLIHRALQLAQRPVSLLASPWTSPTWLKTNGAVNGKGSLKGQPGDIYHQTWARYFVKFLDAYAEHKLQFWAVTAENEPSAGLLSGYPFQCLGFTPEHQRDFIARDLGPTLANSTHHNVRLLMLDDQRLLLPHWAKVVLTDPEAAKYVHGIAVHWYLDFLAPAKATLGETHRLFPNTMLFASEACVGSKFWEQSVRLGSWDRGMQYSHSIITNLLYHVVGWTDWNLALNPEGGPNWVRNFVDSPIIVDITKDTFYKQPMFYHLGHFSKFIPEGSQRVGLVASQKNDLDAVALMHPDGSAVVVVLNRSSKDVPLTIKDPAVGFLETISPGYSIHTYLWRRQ
# Cytochrome P450 2C19 (Homo sapiens), sequence (P33261 whole entry, looked up): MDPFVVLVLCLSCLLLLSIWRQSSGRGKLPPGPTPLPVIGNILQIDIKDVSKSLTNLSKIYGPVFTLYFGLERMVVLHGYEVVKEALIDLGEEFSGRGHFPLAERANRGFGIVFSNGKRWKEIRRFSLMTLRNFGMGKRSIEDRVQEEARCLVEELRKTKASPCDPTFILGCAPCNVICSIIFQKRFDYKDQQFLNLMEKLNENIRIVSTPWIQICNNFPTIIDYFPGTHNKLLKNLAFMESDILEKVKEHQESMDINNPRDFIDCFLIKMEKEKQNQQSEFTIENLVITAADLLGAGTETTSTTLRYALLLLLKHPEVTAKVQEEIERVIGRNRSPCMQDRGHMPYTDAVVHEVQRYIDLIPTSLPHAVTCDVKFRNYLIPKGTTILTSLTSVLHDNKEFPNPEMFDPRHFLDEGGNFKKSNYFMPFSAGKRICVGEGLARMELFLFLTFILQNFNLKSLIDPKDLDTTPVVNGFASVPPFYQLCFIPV
# Cytochrome P450 2C9 (Homo sapiens), sequence (P11712 whole entry, looked up): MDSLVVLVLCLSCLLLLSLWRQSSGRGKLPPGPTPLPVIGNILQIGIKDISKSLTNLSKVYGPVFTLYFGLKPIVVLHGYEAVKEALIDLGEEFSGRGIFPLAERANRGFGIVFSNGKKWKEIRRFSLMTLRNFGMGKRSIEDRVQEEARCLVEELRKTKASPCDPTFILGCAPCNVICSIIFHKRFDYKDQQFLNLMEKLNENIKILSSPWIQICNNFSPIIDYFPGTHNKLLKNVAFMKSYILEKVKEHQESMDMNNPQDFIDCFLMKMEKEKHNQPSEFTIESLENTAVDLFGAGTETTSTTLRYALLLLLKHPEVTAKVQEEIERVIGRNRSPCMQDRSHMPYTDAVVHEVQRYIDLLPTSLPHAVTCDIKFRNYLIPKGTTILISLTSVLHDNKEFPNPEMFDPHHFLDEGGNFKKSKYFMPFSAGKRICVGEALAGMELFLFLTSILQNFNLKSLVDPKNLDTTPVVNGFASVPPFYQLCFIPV
SMILES,Potency [1] [µM],"activity change, negative = inhibition [2] [%]",Potency [3],"activity change, negative = inhibition [4] [%]",Potency [5] [µM],Potency [6] [µM],Potency [7],Potency [8],Potency [9],Potency [10],Potency [11],"activity change, negative = inhibition [3]",Potency [12],"activity, negative = inhibition [13] [%]",Potency [14]
O=c1c2ccccc2sc2c(CO)ccc(NCCN3CCCCC3)c12,> 11.4,-1.51,1.58 µM (active),27.4,> 46,> 9.22,inactive,inactive,inactive,1.26 µM (active),,,,,
Cn1cnc([N+](=O)[O-])c1SCC(=O)O,> 11.4,3.98,inactive,3.51,> 46,> 9.22,inactive,inactive,,,inactive,,,,
N/C(=N\O)c1cn([C@@H]2O[C@@H](CO)[C@H](O)[C@@H]2O)c2ncnc(NO)c12,> 11.4,5.84,,19.5,> 46,> 9.22,inactive,inactive,,,,-18.7% [at 2.29 µM],,,
CN(C)CCCN1c2ccccc2Sc2cnccc21,> 11.4,6.06,0.501 µM (active),-14.8,> 46,> 9.22,inactive,inactive,inactive,1.58 µM (active),,,1.58 µM (active),,
N=C(N)SCc1ccc(Cl)cc1Cl (tested in a mixture with another compound),> 11.4,23.5,3.98 µM (active),-21.9,> 46,> 9.22,inactive,inactive,,3.16 µM (active),,,,,
CC(C)(N)CO[C@H]1C[C@H]2CC[C@@]1(C)C2(C)C,> 11.4,4.93,inactive,3.38,> 46,> 9.22,inactive,inactive,,,,,,,
CC(C)(CN)CN,> 11.4,0.738,inactive,2.82,> 46,> 9.22,inactive,inactive,,inactive,,,,,
S=C(Nc1ccc2c(c1)Cc1ccccc1-2)Nc1ccc2c(c1)Cc1ccccc1-2,> 11.4,-4.53,0.2 µM (active),9.24,> 46,> 9.22,inactive,inactive,inactive,,,,,,
O=C(O)C(Sc1ccc(Cl)cc1)Sc1ccc(Cl)cc1,> 11.4,0.225,,-19.6,> 46,> 9.22,inactive,inactive,,,,-27.8% [at 2.29 µM],,,
Sc1ccc2ccccc2c1CNCc1ccccc1,> 11.4,12.3,1.26 µM (active),-0.525,> 46,> 9.22,inactive,inactive,,1.26 µM (active),,,,,
Cn1c(=S)c2[nH]c(SCCN3CCCC3)nc2n(C)c1=O,> 11.4,-5.98,,11.4,> 46,> 9.22,inactive,inactive,,,,-29.7% [at 2.29 µM],,,
Nc1ncnc2c1ncn2[C@H]1O[C@@H](C(=O)O)[C@@H](O)[C@H]1O,> 11.4,17.5,inactive,,> 46,> 9.22,inactive,inactive,,,,,,6.21,
c1ccc([P+](CC[P+](c2ccccc2)(c2ccccc2)c2ccccc2)(c2ccccc2)c2ccccc2)cc1,> 11.4,1.2,inactive,,> 46,> 9.22,inactive,inactive,,,,,,7.49,
CN(C)CCCN1CCC2(CCC(C(C)(C)C)CC2)CC1,> 11.4,-6.54,inactive,,> 46,> 9.22,inactive,,,,,,,8.08,
Cc1cc(=Nc2ccc3c(c2)c(N)cc(C)[n+]3C)nc(N)n1C,> 11.4,-3.85,,,> 46,> 9.22,inactive,inactive,,,,-5.3% [at 2.29 µM],,-8.63,
c1ccc(NCCSc2nc3ccccc3s2)cc1,> 11.4,2.9,0.501 µM (active),-14.1,> 46,> 9.22,inactive,inactive,,,0.398 µM (active),,,,
O=C(O)/C=C\c1c2ccc(=O)c(O)c-2oc2c(O)c(O)ccc12,> 11.4,-8.29,,2.25,> 46,> 9.22,,inactive,,,,-19.8% [at 2.29 µM],,,
Cc1c2cc[n+](CCN3CCCCC3)cc2c(C)c2c1[nH]c1ccc(O)cc12,> 11.4,9.2,2.51 µM (active),,> 46,> 9.22,inactive,inactive,,,,,,17.1,
O=C1C=CC(=Nc2cccc3c(N=C4C=CC(=O)O4)cccc23)O1,> 11.4,5.25,inactive,,> 46,> 9.22,inactive,inactive,,,,,,-22.4,
COC(=O)CC[C@@H](C)[C@H]1CC[C@H]2[C@H]3CC[C@H]4C[C@@H]5CC[C@@]4(C)C3(O5)[C@@H](Br)[C@@H](Br)[C@@]12C,> 11.4,21.4,inactive,8.56,> 46,> 9.22,,inactive,inactive,,,,,,2.51 µM (active)
Cc1nc2cnc(N3CCNCC3)nc2n(-c2ccccc2)c1=O,> 11.4,-4.43,10 µM (active),1.83,> 9.22,> 46,inactive,,inactive,,,,,,
N/N=C1/CC(=O)NC(=O)N1,> 11.4,2.16,0.631 µM (active),,> 46,> 9.22,inactive,inactive,,,,,,-13,
O=C(O)C[n+]1ccccc1,> 11.4,-3.27,inactive,-24,,,inactive,inactive,,,,,,,
O=C(Nc1cccc2cccnc12)[C@@H]1[C@@H](C(=O)O)[C@H]2CC[C@@H]1O2,> 11.4,6.33,inactive,,> 46,> 9.22,inactive,inactive,,,,,,-11,
CC(C)C12CC[C@@]3(CC[C@H]4[C@@](C)(CCC[C@]4(C)C(=O)O)[C@@H]3C1)[C@@H](CN)C2,> 11.4,-3.83,inactive,,> 46,> 9.22,inactive,inactive,,,,,,1.18,
Cn1c(Sc2ccc(-c3cccnc3)n2C)ccc1-c1cccnc1,> 11.4,1.8,0.398 µM (active),-29.9,> 46,> 9.22,,inactive,inactive,,,,0.631 µM (active),,
CN(C)Cc1ccc(-c2cc3onc(-c4ccccc4)c3c(=O)n2C)cc1,> 11.4,12.1,inactive,,> 46,> 9.22,inactive,inactive,,,,,,-3.19,
